Source: the supplement of paper PMC10849652
Of roughly 8,800 targets only a part is listed; those with a hit were picked by preference. About 0.5% of all pairs of compound and target were hits.

Key:
Assay in all cases: log2 fold change, soluble protein after heating vs DMSO (PISA); higher = thermal stabilisation; K562 lysate, 10 uM; active = over 0.2 and 3.5 SD of the protein, either way, in both replicates (recomputed)
vemurafenib = compound: CCCS(=O)(=O)Nc1ccc(F)c(C(=O)c2c[nH]c3ncc(-c4ccc(Cl)cc4)cc23)c1F [vemurafenib]
In short: (§1)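 K562 pellets were dounce-homogenised in PBS pH 7.4 with 1 mM MgCl2, and the crude extract at 1 mg/mL protein was treated with 10 μM compound for 30 min. Aliquots were heated for 3 min across 48°C-58°C, pooled, and brought to 0.5% NP-40 at 4°C; soluble protein was the supernatant after 21,000xg for 90 min. Soluble protein was quantified by TMTpro 16plex LC-MS/MS with channel sums equalised, and reported as log2 fold change in thermal stability against DMSO controls, with values from duplicates.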

[1] = compound: CCCS(=O)(=O)Nc1ccc(F)c(C(=O)c2c[nH]c3ncc(Cl)cc23)c1F
In short: as §1

barasertib = compound: CCN(CCCOc1ccc2c(Nc3cc(CC(=O)Nc4cccc(F)c4)[nH]n3)ncnc2c1)CCOP(=O)(O)O [barasertib]
In short: as §1

[2] = compound: CC[C@@H]1C(=O)N(C)c2cnc(Nc3ccc(C(=O)NC4CCN(C)CC4)cc3OC)nc2N1C1CCCC1
In short: as §1

volasertib = compound: CC[C@@H]1C(=O)N(C)c2cnc(Nc3ccc(C(=O)N[C@H]4CC[C@H](N5CCN(CC6CC6)CC5)CC4)cc3OC)nc2N1C(C)C [volasertib]
In short: as §1

[3] = compound: CCn1c(C(=O)N(C2CC2)C2CC2)cc2c3c(ncn3C)c(Nc3cc(C)n(C)n3)nc21
In short: as §1

[4] = compound: CCn1cc(-c2ccnc3[nH]c(-c4cccc(CN(C)C)c4)cc23)c(-c2ccc(NC(=O)N(C)C)cc2)n1
In short: as §1

[5] = compound: CN1CCC(CNc2ccc3ncc(-c4cccc(OC(F)(F)F)c4)n3n2)CC1
In short: as §1

saracatinib = compound: CN1CCN(CCOc2cc(OC3CCOCC3)c3c(Nc4c(Cl)ccc5c4OCO5)ncnc3c2)CC1 [saracatinib]
In short: as §1

sotrastaurin = compound: CN1CCN(c2nc(C3=C(c4c[nH]c5ccccc45)C(=O)NC3=O)c3ccccc3n2)CC1 [sotrastaurin]
In short: as §1

alvocidib = compound: CN1CC[C@H](c2c(O)cc(O)c3c(=O)cc(-c4ccccc4Cl)oc23)[C@H](O)C1 [alvocidib]
In short: as §1

Tubastatin A = compound: CN1CCc2c(c3ccccc3n2Cc2ccc(C(=O)NO)cc2)C1 [Tubastatin A]
In short: as §1

[6] = compound: CNC(=O)C1=CC=CC=C1NC2=NC(=NC=C2Cl)NC3=C(C=C(C=C3)N4CCOCC4)OC
In short: as §1

defactinib = compound: CNC(=O)c1ccc(Nc2ncc(C(F)(F)F)c(NCc3nccnc3N(C)S(C)(=O)=O)n2)cc1 [defactinib]
In short: as §1

[7] = compound: CNc1nc(-c2ccc3c(N)n[nH]c3c2)cc(N2C[C@@H](C(=O)NC3CCCCC3)CC[C@H]2C)n1
In short: as §1

encorafenib = compound: COC(=O)N[C@@H](C)CNc1nccc(-c2cn(C(C)C)nc2-c2cc(Cl)cc(NS(C)(=O)=O)c2F)n1 [encorafenib]
In short: as §1

[8] = compound: COC(=O)[C@H](CCSC)NC(=O)C1=C(C=C(C=C1)NC[C@H](CS)N)C2=CC=CC=C2
In short: as §1

alisertib = compound: COc1cc(Nc2ncc3c(n2)-c2ccc(Cl)cc2C(c2c(F)cccc2OC)=NC3)ccc1C(=O)O [alisertib]
In short: as §1

[9] = compound: COc1cc2nc(-c3cc(F)ccc3O)nc(N[C@@H]3CNC[C@H]3C(C)(C)O)c2cc1OC
In short: as §1

gefitinib = compound: COc1cc2ncnc(Nc3ccc(F)c(Cl)c3)c2cc1OCCCN1CCOCC1 [gefitinib]
In short: as §1

Measured: log2 fold change

TRAPPC10 (UniProt P48553)
Sequence of UniProt P48553 (P48553 whole entry, looked up): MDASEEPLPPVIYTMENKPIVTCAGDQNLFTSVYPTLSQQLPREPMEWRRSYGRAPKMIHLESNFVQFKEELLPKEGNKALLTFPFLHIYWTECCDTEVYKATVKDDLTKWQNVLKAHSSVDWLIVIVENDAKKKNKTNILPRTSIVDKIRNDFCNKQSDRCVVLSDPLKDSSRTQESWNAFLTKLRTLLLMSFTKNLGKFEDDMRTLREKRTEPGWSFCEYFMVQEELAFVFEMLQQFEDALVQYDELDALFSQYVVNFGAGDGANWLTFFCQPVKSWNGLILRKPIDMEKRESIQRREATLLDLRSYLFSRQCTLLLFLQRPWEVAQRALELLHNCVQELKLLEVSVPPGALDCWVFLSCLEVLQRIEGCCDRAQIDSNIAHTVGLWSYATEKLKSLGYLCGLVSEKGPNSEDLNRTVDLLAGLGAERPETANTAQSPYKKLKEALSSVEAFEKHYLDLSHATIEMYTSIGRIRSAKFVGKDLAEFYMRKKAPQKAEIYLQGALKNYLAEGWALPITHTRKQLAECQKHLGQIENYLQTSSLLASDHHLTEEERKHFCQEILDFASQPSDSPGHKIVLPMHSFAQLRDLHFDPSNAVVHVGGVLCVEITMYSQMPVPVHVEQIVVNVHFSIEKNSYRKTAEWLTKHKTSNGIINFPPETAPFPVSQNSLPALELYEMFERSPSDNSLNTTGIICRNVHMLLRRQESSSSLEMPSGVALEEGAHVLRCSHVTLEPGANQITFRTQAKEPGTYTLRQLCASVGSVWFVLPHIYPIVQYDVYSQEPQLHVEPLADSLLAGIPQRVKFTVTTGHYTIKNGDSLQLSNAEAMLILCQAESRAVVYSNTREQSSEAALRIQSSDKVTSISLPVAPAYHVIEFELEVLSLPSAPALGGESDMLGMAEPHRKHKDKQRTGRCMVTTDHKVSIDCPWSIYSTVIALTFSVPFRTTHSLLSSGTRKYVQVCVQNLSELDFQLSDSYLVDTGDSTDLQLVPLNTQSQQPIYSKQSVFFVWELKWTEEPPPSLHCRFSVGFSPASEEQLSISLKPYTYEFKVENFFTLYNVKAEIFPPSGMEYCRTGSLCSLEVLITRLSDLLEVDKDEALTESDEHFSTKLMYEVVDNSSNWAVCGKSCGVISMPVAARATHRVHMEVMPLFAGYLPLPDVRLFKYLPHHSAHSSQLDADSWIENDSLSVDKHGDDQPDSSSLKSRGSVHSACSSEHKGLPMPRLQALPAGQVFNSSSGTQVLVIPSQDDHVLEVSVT
inactive: vemurafenib 0.022 | [1] 0.009 | barasertib 0.027 | [2] -0.063 | volasertib -0.052 | [3] 0.022 | [4] -0.061 | [5] 0.071 | saracatinib 0.016 | sotrastaurin -0.039 | alvocidib -0.034 | Tubastatin A -0.074 | [6] 0.01 | defactinib -0.034 | [7] 0.011 | encorafenib 0.009 | [8] -0.047 | alisertib 0.015 | [9] -0.001 | gefitinib -0.029

TUBA4A (UniProt P68366)
inactive: vemurafenib 0.003 | [1] -0.045 | barasertib 0.028 | [2] -0.023 | volasertib -0.056 | [3] 0.033 | [4] -0.05 | [5] 0.003 | saracatinib -0.036 | sotrastaurin -0.039 | alvocidib 0.003 | Tubastatin A -0.068 | [6] 0.049 | defactinib 0.014 | [7] -0.001 | encorafenib -0.039 | [8] 0.125 | alisertib 0.027 | [9] 0.032 | gefitinib 0.007

TMEM97 (UniProt Q5BJF2)
Sequence of UniProt Q5BJF2 (Q5BJF2 whole entry, looked up): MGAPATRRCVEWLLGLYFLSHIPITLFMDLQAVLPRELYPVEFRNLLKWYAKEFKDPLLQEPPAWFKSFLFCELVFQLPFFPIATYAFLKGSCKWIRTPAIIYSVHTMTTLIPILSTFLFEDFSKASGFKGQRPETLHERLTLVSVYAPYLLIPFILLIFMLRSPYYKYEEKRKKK
active: [4] -0.327
inactive: vemurafenib 0.076 | [1] -0.027 | barasertib 0.037 | [2] 0.028 | volasertib 0.099 | [3] -0.048 | [5] 0.173 | saracatinib 0.002 | sotrastaurin -0.08 | alvocidib -0.081 | Tubastatin A 0.114 | [6] -0.016 | defactinib -0.021 | [7] 0.091 | encorafenib -0.008 | [8] -0.042 | alisertib -0.026 | [9] 0.014 | gefitinib -0.017

TRIM56 (UniProt Q9BRZ2)
Sequence of UniProt Q9BRZ2 (Q9BRZ2 whole entry, looked up): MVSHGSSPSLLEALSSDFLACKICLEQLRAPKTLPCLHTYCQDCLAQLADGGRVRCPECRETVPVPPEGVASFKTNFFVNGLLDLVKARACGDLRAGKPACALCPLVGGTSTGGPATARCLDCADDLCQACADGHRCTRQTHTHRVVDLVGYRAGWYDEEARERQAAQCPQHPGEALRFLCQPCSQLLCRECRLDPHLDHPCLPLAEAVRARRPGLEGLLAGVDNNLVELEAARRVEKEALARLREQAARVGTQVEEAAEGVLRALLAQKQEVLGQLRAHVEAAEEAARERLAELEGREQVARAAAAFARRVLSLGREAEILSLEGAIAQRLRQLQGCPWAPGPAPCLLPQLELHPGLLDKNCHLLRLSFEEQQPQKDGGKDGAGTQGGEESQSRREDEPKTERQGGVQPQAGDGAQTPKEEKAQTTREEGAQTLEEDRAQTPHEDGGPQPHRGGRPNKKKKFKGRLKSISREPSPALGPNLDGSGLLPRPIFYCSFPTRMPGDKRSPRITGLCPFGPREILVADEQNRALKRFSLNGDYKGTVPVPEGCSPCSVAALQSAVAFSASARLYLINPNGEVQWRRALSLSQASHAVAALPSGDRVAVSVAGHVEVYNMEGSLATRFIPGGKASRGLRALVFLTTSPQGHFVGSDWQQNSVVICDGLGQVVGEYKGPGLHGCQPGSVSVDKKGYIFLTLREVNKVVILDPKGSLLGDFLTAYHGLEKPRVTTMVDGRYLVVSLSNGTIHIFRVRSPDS
inactive: vemurafenib 0.026 | [1] 0.026 | barasertib -0.039 | [2] 0.006 | volasertib -0.029 | [3] -0.04 | [4] 0.227 | [5] -0.102 | saracatinib 0.031 | sotrastaurin -0.019 | alvocidib -0.013 | Tubastatin A -0.13 | [6] 0.067 | defactinib 0.008 | [7] -0.059 | encorafenib 0.068 | [8] -0.21 | alisertib 0.04 | [9] 0.001 | gefitinib -0.01

TRIP13 (UniProt Q15645)
inactive: vemurafenib -0.036 | [1] 0 | barasertib 0.033 | [2] -0.083 | volasertib -0.089 | [3] 0.034 | [4] 0.003 | [5] -0.019 | saracatinib 0.008 | sotrastaurin 0.05 | alvocidib 0.018 | Tubastatin A -0.159 | [6] 0.014 | defactinib 0.07 | [7] -0.049 | encorafenib 0.03 | [8] 0.114 | alisertib 0 | [9] 0.014 | gefitinib -0.036

TRMT10A (UniProt Q8TBZ6)
Sequence of UniProt Q8TBZ6 (Q8TBZ6 whole entry, looked up): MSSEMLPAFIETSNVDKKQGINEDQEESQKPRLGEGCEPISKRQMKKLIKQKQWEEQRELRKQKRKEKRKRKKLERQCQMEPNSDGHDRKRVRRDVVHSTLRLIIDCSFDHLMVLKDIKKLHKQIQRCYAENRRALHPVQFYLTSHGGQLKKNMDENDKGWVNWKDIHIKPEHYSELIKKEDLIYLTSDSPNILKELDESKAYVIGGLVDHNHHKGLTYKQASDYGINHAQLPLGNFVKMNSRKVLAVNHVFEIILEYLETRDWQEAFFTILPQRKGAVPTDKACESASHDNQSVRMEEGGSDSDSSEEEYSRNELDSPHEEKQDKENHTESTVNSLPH
inactive: vemurafenib 0.005 | [1] -0.025 | barasertib -0.08 | [2] 0.118 | volasertib -0.014 | [3] -0.005 | [4] -0.027 | [5] 0.029 | saracatinib -0.014 | sotrastaurin 0.006 | alvocidib 0.003 | Tubastatin A -0.008 | [6] 0.095 | defactinib -0.01 | [7] 0.09 | encorafenib -0.031 | [8] -0.012 | alisertib 0.015 | [9] -0.021 | gefitinib -0.004

TTI2 (UniProt Q6NXR4)
Sequence of UniProt Q6NXR4 (Q6NXR4 whole entry, looked up): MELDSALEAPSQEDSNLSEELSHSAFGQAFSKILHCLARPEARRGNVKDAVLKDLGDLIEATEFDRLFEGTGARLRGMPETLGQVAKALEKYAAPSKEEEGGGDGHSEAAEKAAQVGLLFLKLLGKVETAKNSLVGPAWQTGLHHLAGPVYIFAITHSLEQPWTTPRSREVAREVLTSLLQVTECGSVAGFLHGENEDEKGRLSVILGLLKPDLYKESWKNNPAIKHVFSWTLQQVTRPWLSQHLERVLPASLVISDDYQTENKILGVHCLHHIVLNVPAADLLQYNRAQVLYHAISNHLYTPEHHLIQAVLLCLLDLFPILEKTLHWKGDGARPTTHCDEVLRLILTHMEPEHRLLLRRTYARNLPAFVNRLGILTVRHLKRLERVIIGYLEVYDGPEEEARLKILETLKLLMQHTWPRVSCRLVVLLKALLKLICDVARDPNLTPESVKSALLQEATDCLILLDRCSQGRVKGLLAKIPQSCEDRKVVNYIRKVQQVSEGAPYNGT
inactive: vemurafenib -0.009 | [1] 0 | barasertib 0.005 | [2] -0.022 | volasertib -0.048 | [3] -0.004 | [4] 0 | [5] 0.035 | saracatinib 0.037 | sotrastaurin 0.031 | alvocidib -0.006 | Tubastatin A -0.081 | [6] 0.03 | defactinib 0.069 | [7] 0.006 | encorafenib 0.072 | [8] 0.015 | alisertib 0.004 | [9] 0.024 | gefitinib -0.034

TRAPPC12 (UniProt Q8WVT3)
Sequence of UniProt Q8WVT3 (Q8WVT3 whole entry, looked up): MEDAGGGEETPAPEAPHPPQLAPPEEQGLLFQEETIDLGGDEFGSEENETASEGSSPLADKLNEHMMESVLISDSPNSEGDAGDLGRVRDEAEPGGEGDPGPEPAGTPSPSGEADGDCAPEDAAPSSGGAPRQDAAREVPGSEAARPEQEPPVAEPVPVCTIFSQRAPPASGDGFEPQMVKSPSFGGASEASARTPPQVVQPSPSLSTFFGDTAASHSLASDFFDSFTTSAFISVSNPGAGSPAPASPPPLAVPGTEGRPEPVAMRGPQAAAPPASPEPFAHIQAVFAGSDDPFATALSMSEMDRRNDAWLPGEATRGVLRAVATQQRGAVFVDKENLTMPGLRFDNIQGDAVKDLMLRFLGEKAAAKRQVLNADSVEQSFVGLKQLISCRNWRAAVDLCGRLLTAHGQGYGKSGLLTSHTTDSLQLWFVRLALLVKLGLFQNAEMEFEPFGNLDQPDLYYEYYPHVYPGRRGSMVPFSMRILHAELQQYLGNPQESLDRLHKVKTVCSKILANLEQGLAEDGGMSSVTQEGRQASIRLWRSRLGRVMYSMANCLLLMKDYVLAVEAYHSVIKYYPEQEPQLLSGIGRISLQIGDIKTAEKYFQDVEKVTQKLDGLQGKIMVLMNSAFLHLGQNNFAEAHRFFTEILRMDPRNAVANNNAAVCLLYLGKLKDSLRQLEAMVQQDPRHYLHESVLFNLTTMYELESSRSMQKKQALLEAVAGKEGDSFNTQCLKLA
inactive: vemurafenib 0.039 | [1] -0.001 | barasertib -0.007 | [2] 0.047 | volasertib -0.083 | [3] -0.03 | [4] -0.027 | [5] -0.009 | saracatinib 0.028 | sotrastaurin -0.003 | alvocidib -0.009 | Tubastatin A -0.079 | [6] 0.063 | defactinib 0.002 | [7] -0.039 | encorafenib 0.065 | [8] 0.057 | alisertib 0.034 | [9] 0.01 | gefitinib 0.022

TRIM33 (UniProt H0Y612)
inactive: vemurafenib 0.012 | [1] 0.007 | barasertib 0.087 | [2] 0.018 | volasertib 0.012 | [3] 0.093 | [4] -0.017 | [5] 0.051 | saracatinib -0.078 | sotrastaurin 0.006 | alvocidib -0.081 | Tubastatin A -0.034 | [6] 0.119 | defactinib -0.007 | [7] 0.075 | encorafenib 0.014 | [8] 0.122 | alisertib -0.006 | [9] 0.09 | gefitinib -0.102

UBTF (UniProt P17480)
Sequence of UniProt P17480 (P17480 whole entry, looked up): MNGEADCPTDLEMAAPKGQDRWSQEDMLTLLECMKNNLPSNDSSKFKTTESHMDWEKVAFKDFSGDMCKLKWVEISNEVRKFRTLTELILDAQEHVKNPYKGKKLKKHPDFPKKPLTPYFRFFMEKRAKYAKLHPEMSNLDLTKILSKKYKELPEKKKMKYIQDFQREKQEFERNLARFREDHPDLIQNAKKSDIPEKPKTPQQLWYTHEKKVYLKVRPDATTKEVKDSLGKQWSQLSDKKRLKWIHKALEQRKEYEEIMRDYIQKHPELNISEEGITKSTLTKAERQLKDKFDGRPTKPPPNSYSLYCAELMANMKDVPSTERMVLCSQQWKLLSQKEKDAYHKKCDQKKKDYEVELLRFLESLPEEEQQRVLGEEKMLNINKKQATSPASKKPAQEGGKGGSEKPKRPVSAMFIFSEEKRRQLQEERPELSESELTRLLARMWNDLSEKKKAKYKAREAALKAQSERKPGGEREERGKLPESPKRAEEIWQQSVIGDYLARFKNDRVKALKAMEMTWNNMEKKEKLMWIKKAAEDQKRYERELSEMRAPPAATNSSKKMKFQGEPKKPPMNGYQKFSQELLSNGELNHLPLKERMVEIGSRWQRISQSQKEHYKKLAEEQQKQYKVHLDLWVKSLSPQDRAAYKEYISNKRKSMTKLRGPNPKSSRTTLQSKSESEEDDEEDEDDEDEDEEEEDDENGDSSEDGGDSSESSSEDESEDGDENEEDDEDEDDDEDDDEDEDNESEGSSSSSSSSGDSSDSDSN
inactive: vemurafenib -0.024 | [1] 0.002 | barasertib 0.011 | volasertib -0.011 | [3] 0.002 | [4] 0.038 | [5] -0.067 | saracatinib 0.042 | sotrastaurin 0.023 | alvocidib 0.026 | Tubastatin A -0.135 | [6] -0.008 | defactinib 0.007 | [7] 0.004 | encorafenib -0.002 | [8] 0.073 | alisertib 0.055 | [9] -0.018 | gefitinib 0.045
active: [2] -0.291

TRNAU1AP (UniProt Q9NX07)
Sequence of UniProt Q9NX07 (Q9NX07 whole entry, looked up): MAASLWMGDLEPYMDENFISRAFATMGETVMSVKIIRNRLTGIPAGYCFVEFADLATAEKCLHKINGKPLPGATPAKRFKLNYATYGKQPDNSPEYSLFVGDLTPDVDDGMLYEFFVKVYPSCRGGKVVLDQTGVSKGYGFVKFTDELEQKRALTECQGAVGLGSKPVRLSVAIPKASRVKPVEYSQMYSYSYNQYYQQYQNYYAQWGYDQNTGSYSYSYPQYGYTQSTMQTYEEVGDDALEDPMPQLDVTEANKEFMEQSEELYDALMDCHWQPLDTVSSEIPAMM
active: vemurafenib -0.335
inactive: [1] 0.007 | barasertib 0.059 | [2] 0.062 | volasertib -0.041 | [3] 0.04 | [4] -0.264 | [5] 0.031 | saracatinib 0.027 | sotrastaurin -0.027 | alvocidib -0.059 | Tubastatin A -0.08 | [6] 0.015 | defactinib -0.192 | [7] -0.039 | encorafenib 0.045 | [8] 0.034 | alisertib 0.098 | [9] -0.007 | gefitinib -0.019

TRIM23 (UniProt P36406)
inactive: vemurafenib 0.077 | [1] -0.038 | barasertib 0.119 | [2] 0.115 | volasertib -0.03 | [3] 0.316 | [4] -0.28 | [5] 0.073 | saracatinib 0.096 | sotrastaurin 0.01 | alvocidib -0.071 | Tubastatin A 0.023 | [6] 0.017 | defactinib -0.008 | [7] 0.354 | encorafenib -0.063 | [8] 0.06 | alisertib -0.014 | [9] 0.154 | gefitinib 0.057
